Bioassay records as filed in PubChem.
Most compounds without a hit are left out; they make up all but 2.2% or so of the library.
DENV2 CPE: inhibitors of DENV2 cytopathic effect, primary screen, cell-based, plate reader, single concentration; DENV2-infected cells, cytopathic effect rescue; CPE inhibition, % at 9.99 µM; 350,000 compounds, 1.7% hits; AID 651640, 2012; in the data active = CPE inhibition above about 20%, passing the limit was not always enough; inconclusive = no clear call, values can overlap the other calls; tested in BHK-21 cells;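 note: 0% = median of neutral control wells and 100% = median of positive control wells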
Statin myotox sup: suppressors of statin myotoxicity in C2C12 myotubes, primary screen, cell-based, single point, plate reader. C2C12 myotubes + simvastatin, ATP luminescence, 48 h; scaled: DMSO 0, geranylgeraniol control 100. rescue of ATP level, % at 7.49 µM. 330,000 compounds, 0.78% hits;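 active = mean ATP rescue above about 67%, or every replicate alone reaching that limit, limit read from the data, passing the limit was not always enough; inconclusive = no clear call, values can overlap the other calls; inactive = mean under the limit and some replicate under it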;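 note: myotubes were challenged with 10 µM simvastatin during compound exposure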
miR122 inh: miR-122 Renilla sensor signal increase in Huh7, primary screen, miR-122 inhibitor project, cell-based, single point, plate reader | Huh7 miR-122 Renilla luciferase sensor, 48 h; neutral wells = 0, positive control = 100 | activation (reporter increase), % at 12.5 µM | 340,000 compounds, 0.3% hits;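 active = mean replicate activation score at least 90 and every replicate individually at or above 90; inconclusive = only one of the two criteria met; inactive = neither criterion met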;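 note: higher luciferase means less miR-122 activity so hits act as miR-122 inhibitors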
PGC1a acetyl inh: inhibitors of PGC1a acetylation signal, primary screen, cell-based, U2OS, AlphaScreen, inhibitor mode; AlphaScreen anti-acetyl-lysine; with virally co-expressed GCN5 acetyltransferase; inhibition, % at 15.6 µM; 350,000 compounds, 0.17% hits; AID 651687, 2012;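 active = every replicate shows inhibition of at least 40%; inconclusive = mean inhibition at least 40% but some replicate below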;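 note: 0% = neutral control wells and 100% = positive control wells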
PvdQ acylase: P. aeruginosa PvdQ acylase inhibitors, primary screen, biochemical, fluorescence, plate reader and imaging, single point; PvdQ acylase [Pseudomonas aeruginosa LESB58]; purified PvdQ acylase; inhibition, % at 10 µM; 340,000 compounds, 0.063% hits; AID 488965, 2010; in the data active = inhibition above about 30%, passing the limit was not always enough; inconclusive = no clear call, values can overlap the other calls;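 note: 0% = vehicle neutral wells and 100% = reference inhibitor wells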
* marks the source's active call; other numbers are inactive results; ? = inconclusive; / = no result shown; ! = repeats disagree; [ ] = another dose, or the depositor's remark.

SMILES | DENV2 CPE | Statin myotox sup | miR122 inh | PGC1a acetyl inh | PvdQ acylase
COCCNC(=O)CN(C(=O)CCC(=O)Nc1ccccn1)c1ccccc1OC | -1 | 1 | 1 | 15 | -18
C[C@H](O)C#Cc1cnc2c(c1)C(=O)N([C@@H](C)CO)C[C@@H](C)[C@H](CN(C)CC1CCCC1)O2 | -9 | 19 | 10[16.7 µM] | 13 | /
O=c1[nH]c(C2CCN(S(=O)(=O)c3ccc4c(c3)OCCO4)CC2)nc2c1nnn2Cc1ccccc1 | -2 | 2 | 0 | / | 12
C[C@H](CO)N1C[C@H](C)[C@@H](CN(C)S(=O)(=O)c2cccc(F)c2)OCc2cn(nn2)CCCC1=O | 55*! | 5 | -2 | -3 | /
C[C@H](CO)N1C[C@H](C)[C@H](CN(C)S(=O)(=O)c2ccccc2)Oc2ncc(/C=C/c3ccccc3)cc2C1=O | ? | 13 | -12[16.7 µM] | 5 | /
O=C(NCc1ccco1)C(c1ccccc1)N(C(=O)Cc1cccs1)c1ccccc1F (centres undefined) | / | 98* | / | -3 | -8
CC(C)CC#Cc1ccc2c(c1)O[C@H](CN(C)Cc1cncnc1)[C@H](C)CN([C@@H](C)CO)S2(=O)=O | -4 | -7 | 2[16.7 µM] | -4 | /
CCN(CC)S(=O)(=O)c1ccc(C(=O)N(c2ccccc2)C2C=CS(=O)(=O)C2)cc1 (centres undefined) | -3 | / | / | 46* | 5
C/C(=N/NS(=O)(=O)c1ccc(F)cc1)c1ccc(NC(=O)c2ccc(C)o2)cc1 | / | -7 | 132* | -4 | 2
COc1ccc(CNC(=O)c2ccc(N3CCCC3=O)cc2)cc1 | 5 | 7 | 1 | 0 | 4
C[C@H](CO)N1C[C@H](C)[C@H](CN(C)Cc2cncnc2)Oc2ncc(C#CC(C)(C)O)cc2C1=O | 4 | -4 | -1[16.7 µM] | 11 | /
O=C(NCC[C@@H]1CC[C@H](NC(=O)c2cnccn2)[C@H](CO)O1)Nc1ccc(Cl)cc1 | -6 | 4 | / | 5 | /
COc1ccccc1NC(=O)N1CCCCN2[C@H](CO)[C@@H](c3ccc(C#CC4CCCC4)cc3)[C@@H]2C1 | 36* | -2 | -3[16.7 µM] | 0 | /
Cc1ccc(-n2c(O)c(C=NC3CCS(=O)(=O)C3)c3ccccc3c2=O)c(C)c1 (centres undefined) | 2 | 5 | / | 57* | -6
C[C@H](CO)N1C[C@H](C)[C@@H](CN(C)Cc2ccncc2)OCCCC[C@H](C)Oc2ccc(NS(=O)(=O)c3ccccc3)cc2C1=O | 14 | / | 8[16.7 µM] | -6 | /
O=c1c2ccccc2nc2c3ccccc3c(NCc3ccccn3)nn12 | 2 | / | / | / | -9
CC(=O)N1CC2(C1)[C@H](c1ccccc1)[C@@H](CO)N2Cc1ccccc1 | 24* | / | / | 4 | /
CCC(=O)N1CCc2cc(Br)cc(S(=O)(=O)CC(=O)OC)c21 | / | 105* | 4 | -2 | -11
C[C@@H]1CN([C@H](C)CO)C(=O)c2cc(NS(=O)(=O)c3cccs3)ccc2O[C@@H](C)CCCCO[C@@H]1CN(C)Cc1ccc2c(c1)OCO2 | -14 | / | -9[16.7 µM] | -6 | /
COc1ccc(C(=O)/C(=C/c2cccs2)c2nc3ccccc3o2)cc1 | / | 94* | -2 | 4 | -4
C=C(C)C(=O)N1CC2(CC(c3cccc(NC(=O)/C=C\C)c3)=NO2)C[C@H]1C(N)=O (some centres undefined) | 128* | 3 | -8 | 3 | -9
COc1cc(CN2CC3(CN(C(=O)NC(C)C)C3)c3c(n(C)c4cc(OC)ccc34)[C@@H]2CO)cc(OC)c1 | 3 | / | / | / | /
Cc1cc(C)cc(NS(=O)(=O)c2cc(Br)cnc2N)c1 | 3 | -2 | 98* | -2 | -2
O=C(COC(=O)C1CCN(S(=O)(=O)c2cccc3cccnc23)CC1)c1ccc(F)cc1 | / | 96* | 0 | 5 | -13
CN(C)c1ccc(S(=O)(=O)NCC(=O)N2CCN(S(=O)(=O)c3cccc(F)c3)CC2)cc1[N+](=O)[O-] | 17 | 2 | -4 | 3 | -7
SMILES | DENV2 CPE | Statin myotox sup | miR122 inh | PGC1a acetyl inh | PvdQ acylase
O=C(c1ccc2c(c1)C(=O)N(Cc1ccco1)C2=O)N1CCOCC1 | -2 | 4 | -5 | 50 | -14
CCOC(=O)c1ccc(NS(=O)(=O)c2cc(-c3nnnn3CC)ccc2OC)cc1 | / | 0 | 4 | 5 | -12
CCCCCCCCN1C(=O)[C@H](CC(=O)NCCCCc2ccccc2)C[C@@]2(C(=O)OC)CC(C)(C)CC=C12 | 35* | / | / | / | /
N#C[C@H]1[C@@H](c2ccc(C3=CCCCC3)cc2)[C@H](CO)N1C(=O)NC1CCCC1 | 10 | / | / | -7 | /
O=C(Nc1ncn[nH]1)c1ccccc1O | 18 | -5 | -6 | -16 | -4
CC(OC(=O)c1cccc(S(=O)(=O)N2CCCCC2)c1)C(=O)NCC1CCCCC1 (centres undefined) | -7 | 0 | 5 | / | -16
CCCc1cc(Nc2c(C)n(C)n(-c3ccccc3)c2=O)n2c(nc3ccccc32)c1C#N | / | 104* | -15 | 3 | -19
C[C@H](CO)N1C[C@H](C)[C@H](CN(C)C(=O)NC2CCCCC2)Oc2ccc(NC(=O)Cc3ccccc3)cc2C1=O | 33* | -17 | 7[16.7 µM] | -7 | /
O=C(Cn1c(=O)oc2cc(S(=O)(=O)N3CCCCC3)ccc21)N1CCCCC1 | 7 | 16 | / | / | -10
Cc1noc(C)c1NC(=O)Nc1ccc2c(c1)C(=O)N([C@@H](C)CO)C[C@@H](C)[C@@H](CN(C)Cc1ccncc1)OCCCC[C@@H](C)O2 | -2 | / | 8[16.7 µM] | -3 | /
C[C@@H]1CN([C@H](C)CO)S(=O)(=O)c2ccc(C3=CCCC3)cc2O[C@@H]1CN(C)C(=O)C1CCOCC1 | -4 | -26 | -34[16.7 µM] | -8 | /
O=C(/C=C/c1cccs1)Nc1ccncc1 | 11 | / | / | / | 36*
CCOc1ccc(OCCOCCOc2c(Cl)cccc2Cl)cc1 | / | 133* | -3 | 1 | -4
C[C@@H]1CN([C@@H](C)CO)C(=O)CCCn2cc(nn2)CO[C@H]1CN(C)Cc1ccc2c(c1)OCCN2C | ? | -2 | -4[16.7 µM] | 8 | /
COc1ccc([Si](C)(C)[C@H]2[C@H](CCO)O[C@@]3(C(=O)N(Cc4ccc(NC(C)=O)cc4)c4ccccc43)[C@@H]2C)cc1 | -8 | / | / | 3 | /
COC(=O)c1ccc(NC(=O)C2C3C=CC(O3)C2C(=O)O)cc1 (centres undefined) | / | 90* | 6 | -7 | -3
O=S(=O)(c1ccccc1F)N1CC[C@@H]2[C@H]1c1cc(-c3cccc(F)c3)ccc1N[C@@H]2CO | / | -84 | 34[16.7 µM] | -17 | /
C[C@@H]1CN([C@H](C)CO)C(=O)c2cccc(NC(=O)c3ccc(-c4nccs4)cc3)c2O[C@@H]1CN(C)C(=O)Nc1cccc2ccccc12 | 4 | 80* | -5[16.7 µM] | 5 | /
